Our source for the composite z-score and z-score values is PubChem BioAssay.

Structures are written as SMILES. Calls of active or inactive are those of the source.

Assay [1] in a line: small molecules captured by biotinylated probe aFSTL3 – biochemical, small-molecule microarray, fluorescence 635/667, stem cell growth factor project, primary screen (AID 1064).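 Further: measures binding of the biotinylated anti-FSTL3 antibody to printed compounds.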 The following applies: higher = more signal.
Assay [2] is described as follows: binders from COS7 lysate, DM2A8 probe, primary screen, torsin A project, cell lysate, small-molecule microarray, fluorescence 635/667 (AID 1065). The settings on record: higher = more signal, COS7 lysate expressing mutant human TOR1A.
A short description of assay [3]: small molecules captured by biotinylated probe aFGF2 – biochemical, small-molecule microarray, fluorescence 635/667, stem cell growth factor project, primary screen (AID 1067).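 Further: measures binding of biotinylated aFGF2 protein to printed compounds on slides; z-score merges feature fluorescence and signal-to-noise across triplicate slides.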 The following applies: higher = more signal.
The nature of assay [4]: small molecules captured by biotinylated probe aFGF10 – biochemical, small-molecule microarray, fluorescence 635/667, stem cell growth factor project, primary screen (AID 1071).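 Further: score merges 667 nm spot intensity and signal to noise from triplicate slides.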 The following applies: higher = more signal.
The target of assay [5] is Neurogenic locus notch homolog protein 2 (Homo sapiens) (UniProt Q04721). In words: small molecules binding Notch2 protein – biochemical, small-molecule microarray, 635 nm fluorescence, stem cell growth factors, primary screen (AID 1073). The following applies: higher = more signal.
Sequence of Neurogenic locus notch homolog protein 2 (Homo sapiens) (Q04721 whole entry, looked up, canonical isoform): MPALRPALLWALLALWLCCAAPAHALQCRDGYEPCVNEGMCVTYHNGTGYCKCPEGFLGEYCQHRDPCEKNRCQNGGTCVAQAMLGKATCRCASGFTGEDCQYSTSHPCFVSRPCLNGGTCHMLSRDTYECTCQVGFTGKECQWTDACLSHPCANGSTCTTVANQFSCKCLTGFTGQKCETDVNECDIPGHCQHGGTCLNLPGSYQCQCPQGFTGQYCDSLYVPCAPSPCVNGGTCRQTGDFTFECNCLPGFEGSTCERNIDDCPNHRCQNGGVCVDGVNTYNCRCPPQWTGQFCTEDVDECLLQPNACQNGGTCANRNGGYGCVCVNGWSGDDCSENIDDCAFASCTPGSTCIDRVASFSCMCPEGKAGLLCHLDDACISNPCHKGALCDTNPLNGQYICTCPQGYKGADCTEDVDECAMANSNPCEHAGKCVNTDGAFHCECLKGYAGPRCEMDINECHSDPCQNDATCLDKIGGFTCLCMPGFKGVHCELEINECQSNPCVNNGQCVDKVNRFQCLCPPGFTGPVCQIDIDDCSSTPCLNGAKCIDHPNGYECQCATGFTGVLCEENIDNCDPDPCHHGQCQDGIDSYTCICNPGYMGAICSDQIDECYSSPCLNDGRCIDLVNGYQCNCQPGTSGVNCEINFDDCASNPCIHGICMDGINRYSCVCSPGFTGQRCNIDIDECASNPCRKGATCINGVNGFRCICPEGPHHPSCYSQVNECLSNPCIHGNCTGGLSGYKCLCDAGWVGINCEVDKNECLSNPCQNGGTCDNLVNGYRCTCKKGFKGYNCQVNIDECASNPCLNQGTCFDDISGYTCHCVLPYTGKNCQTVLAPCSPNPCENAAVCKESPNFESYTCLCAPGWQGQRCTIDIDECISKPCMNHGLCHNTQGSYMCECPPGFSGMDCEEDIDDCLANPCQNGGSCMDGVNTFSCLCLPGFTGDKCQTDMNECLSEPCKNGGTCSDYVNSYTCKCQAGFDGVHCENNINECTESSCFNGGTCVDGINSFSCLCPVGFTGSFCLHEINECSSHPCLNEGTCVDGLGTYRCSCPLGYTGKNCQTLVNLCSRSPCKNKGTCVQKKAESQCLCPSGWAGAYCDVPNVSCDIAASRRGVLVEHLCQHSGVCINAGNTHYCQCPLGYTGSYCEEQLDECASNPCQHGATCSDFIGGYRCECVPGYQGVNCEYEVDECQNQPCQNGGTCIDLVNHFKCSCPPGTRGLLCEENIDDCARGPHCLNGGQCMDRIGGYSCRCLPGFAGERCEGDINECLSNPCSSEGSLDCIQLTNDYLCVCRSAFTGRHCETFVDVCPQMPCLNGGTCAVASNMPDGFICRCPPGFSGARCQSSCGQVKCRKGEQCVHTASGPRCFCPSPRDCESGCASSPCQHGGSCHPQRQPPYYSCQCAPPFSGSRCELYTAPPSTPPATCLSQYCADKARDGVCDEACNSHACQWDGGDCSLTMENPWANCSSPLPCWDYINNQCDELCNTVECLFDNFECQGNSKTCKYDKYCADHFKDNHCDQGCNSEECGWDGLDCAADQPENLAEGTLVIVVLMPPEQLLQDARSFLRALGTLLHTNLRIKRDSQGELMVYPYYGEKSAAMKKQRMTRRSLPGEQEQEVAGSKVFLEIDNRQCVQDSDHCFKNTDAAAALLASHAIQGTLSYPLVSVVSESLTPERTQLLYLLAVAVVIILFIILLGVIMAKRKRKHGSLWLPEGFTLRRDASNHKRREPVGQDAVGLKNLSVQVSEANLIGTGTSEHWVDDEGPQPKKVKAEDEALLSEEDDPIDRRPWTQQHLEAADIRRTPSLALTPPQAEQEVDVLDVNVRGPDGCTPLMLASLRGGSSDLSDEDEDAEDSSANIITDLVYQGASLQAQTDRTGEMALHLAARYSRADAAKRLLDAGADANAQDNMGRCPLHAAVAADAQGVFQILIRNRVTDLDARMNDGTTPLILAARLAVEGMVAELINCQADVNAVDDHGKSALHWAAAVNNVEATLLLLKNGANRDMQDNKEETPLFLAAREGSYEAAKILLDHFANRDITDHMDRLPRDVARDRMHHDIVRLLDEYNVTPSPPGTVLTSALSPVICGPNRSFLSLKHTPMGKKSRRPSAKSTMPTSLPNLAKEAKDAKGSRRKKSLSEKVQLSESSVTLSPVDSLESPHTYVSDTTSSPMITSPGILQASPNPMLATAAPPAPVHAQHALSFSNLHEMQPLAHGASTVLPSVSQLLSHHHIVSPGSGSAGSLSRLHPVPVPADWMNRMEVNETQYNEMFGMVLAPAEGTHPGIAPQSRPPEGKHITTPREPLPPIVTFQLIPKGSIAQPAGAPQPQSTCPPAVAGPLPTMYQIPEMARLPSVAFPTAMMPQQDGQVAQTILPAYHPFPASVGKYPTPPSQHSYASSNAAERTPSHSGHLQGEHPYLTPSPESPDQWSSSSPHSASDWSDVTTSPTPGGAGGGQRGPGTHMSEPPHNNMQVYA
Assay [6] addresses Pro-neuregulin-1, membrane-bound isoform (Homo sapiens) (UniProt Q02297). Briefly: small molecules binding neuregulin-1 protein – biochemical, small-molecule microarray, fluorescence 635/667, psychiatric disease protein project, primary screen (AID 1075).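 Further: score combines 667 nm spot fluorescence with signal to noise.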 The settings on record: NRG1 binding, 635 nm fluorescence, higher = more signal.
The subject of assay [7] is Neuregulin-1 EGF-like domain. Briefly: small molecules binding NRG1 EGF domain – biochemical, small-molecule microarray, 635 nm fluorescence, primary screen (AID 1081).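 Further: binding of the protein to compounds printed on small-molecule microarray slides.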 The settings on record: higher = more signal.
The nature of assay [8]: FRG1 expression reporter modulators in myotubes – cell-based, C2C12 myotubes, firefly/Renilla luciferase, luminescence, FRG1 inhibition for FSHD, primary screen (AID 1084). The following applies: FRG1 promoter luciferase, higher = more signal, called active from +8 up or from −8 down.
Assay [9] in a line: small molecules captured by biotinylated probe aFST – biochemical, small-molecule microarray, fluorescence 635/667, stem cell growth factor project, primary screen (AID 1086).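 Further: score merges 667 nm fluorescence with signal-to-noise of each printed compound spot.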 The settings on record: higher = more signal.
Assay [10] can be described thus: binders of probe aHhip on microarray, primary screen, stem cell growth factor project, biochemical, small-molecule microarray, fluorescence 635/667 (AID 1087).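 Further: score merges spot fluorescence at 667nm with spot signal to noise ratio.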 The following applies: higher = more signal.

Sequence of Pro-neuregulin-1, membrane-bound isoform (Homo sapiens) (Q02297 whole entry, looked up, the tested form may be a part, canonical isoform): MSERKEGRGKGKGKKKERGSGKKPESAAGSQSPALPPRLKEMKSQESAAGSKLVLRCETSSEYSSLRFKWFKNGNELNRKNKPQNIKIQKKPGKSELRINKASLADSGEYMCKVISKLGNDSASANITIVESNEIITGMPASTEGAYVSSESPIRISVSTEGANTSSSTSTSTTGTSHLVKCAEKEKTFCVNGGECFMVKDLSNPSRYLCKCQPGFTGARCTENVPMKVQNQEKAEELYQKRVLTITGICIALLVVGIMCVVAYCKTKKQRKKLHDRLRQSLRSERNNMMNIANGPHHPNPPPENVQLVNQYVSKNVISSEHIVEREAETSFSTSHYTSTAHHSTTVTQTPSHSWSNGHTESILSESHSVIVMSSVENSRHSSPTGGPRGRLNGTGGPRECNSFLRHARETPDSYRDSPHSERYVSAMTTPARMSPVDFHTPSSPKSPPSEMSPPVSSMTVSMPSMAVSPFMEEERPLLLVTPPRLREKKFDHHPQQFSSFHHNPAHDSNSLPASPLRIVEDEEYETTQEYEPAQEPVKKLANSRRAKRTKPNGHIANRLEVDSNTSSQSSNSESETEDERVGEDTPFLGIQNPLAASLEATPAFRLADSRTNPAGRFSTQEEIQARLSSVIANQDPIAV

Regarding `COc1ccc(NN2C(C(O)c3ccco3)C=CC3C(=O)N(C4CCCCC4)C(=O)C32)cc1` (stereo not given), the composite z-score is -0.0934 in assay [1]; 1.14 in assay [2]; -0.051 in [3]; 1.12 in assay [4]; 1.36 in assay [5]; 0.95 in [6]. Further, the composite z-score in assay [7] is 1.15; in assay [9], 1.51; in [10] it was 0.0216. For the same compound, in assay [8], the z-score was 0.592 (inactive).
Regarding `C=CC[C@]1(C(=O)N(C)C)N=C(c2ccc(OCCCO)cc2)O[C@H]1c1ccccc1N=[N+]=[N-]`, the composite z-score in assay [1] is 0.396; in [2], -0.113; in assay [3] it was 0.161; in assay [4] it was 0.567; in [5], 1.48; in assay [6] it was 1.3. In addition, the composite z-score in [7] is 1.2; in assay [9] it was 1.87; in [10], -0.199. In addition, the z-score in assay [8] was 1.52 (inactive).
As to `NC(=O)N1C(=O)C2C(C1=O)C1C=C(c3ccc(CO)cc3)C2C(C2CC2)N1Cc1sc2ccccc2c1Cl` (stereo not given), the composite z-score in assay [1] was -0.418; in assay [2], 2.2; in assay [3], 0.0433; in [4], 1.17; in assay [5], 1.19; in assay [6], 1.6. Besides, the composite z-score is 1.28 in [7], 0.32 in assay [9] and 0.0623 in [10]. The z-score in assay [8] was -1.27 (inactive).
For the compound `CC1CC/C=C\[C@H]2OC34C=CCN(C(C)C)C(=O)[C@H]3N(CCCCCO)C(=O)[C@@H]4C2C(=O)O1` (stereo not given in full), the composite z-score in assay [1] is 0.4; in [2], -1.06; in assay [3], -0.0996; in assay [4], -0.47; in assay [5] it was -0.704; in assay [6] it was -0.187. In addition, the values for the composite z-score in [7], in assay [9] and in [10] were 0.0093, -0.386 and -0.191, respectively. In addition, in [8], the z-score was 0.371 (inactive).
In the case of `CCCC[C@@H]1C[C@H]1[C@@H](NC(=O)c1cccnc1)c1ccc(-c2ccccc2)cc1`, the composite z-score in [1] is 0.684; in assay [2], -0.242; in assay [3] it was -0.124; in assay [4], -0.522; in assay [5], -1.71; in [6], -0.401. For the same compound, the composite z-score in assay [7] is -0.655; in assay [9], -1.23; in assay [10], -0.0074. Besides, in assay [8], the z-score was -0.781 (inactive).
Consider `CN(C)C(=O)[C@]1(CCC(=O)OC(C)(C)C)N=C(c2ccc(OCCCO)cc2)O[C@@H]1c1ccccc1`, for which the composite z-score in assay [1] is -0.175; in assay [2], 0.527; in assay [3], -0.016; in assay [4], 0.776; in [5] it was 1.3; in assay [6] it was 1.91. The composite z-score in [7] is 1.4; in [9] it was 0.268; in assay [10], -0.0645. The z-score in [8] was 0.788 (inactive).
For `Cc1c(NC(=O)/C(C#N)=C/C=C/c2ccccc2[N+](=O)[O-])c(=O)n(-c2ccccc2)n1C`, the composite z-score in [1] was -0.0331; in assay [2] it was 0.563; in [3], 0.0415; in [4], 0.0448; in [5], 1.03; in assay [6] it was 1.1. Further, the results for the composite z-score in assay [7], in assay [9] and in [10] were 1.13, 0.334 and 0.0352, respectively. Besides, in assay [8], the z-score is -0.844 (inactive).
With `CN(C)CCCCNC(=O)[C@H]1C[C@H]2C(=O)N3CCC[C@H]3C(=O)N2[C@H]1c1ccc(O)cc1`, the composite z-score is -1.12 in assay [1]; -1.77 in assay [2]; -0.284 in assay [3]; -1.1 in assay [4]; -1.3 in [5]; -1.06 in [6]. The composite z-score is -0.239 in [7], 0.0253 in [9] and -0.389 in [10]. For the same compound, the z-score in [8] was 4.64 (inactive).
Take `C=C(/C=C/CNS(=O)(=O)c1ccc(C)cc1)[C@H](O)[C@H]1CCCN1S(=O)(=O)c1ccccc1[N+](=O)[O-]`: the composite z-score in assay [1] is -0.402; in [2], 0.578; in [3], -0.0817; in assay [4], 0.395; in assay [5], 0.324; in assay [6] it was 0.211. Besides, the composite z-score amounted to 0.0706 in assay [7], 0.279 in [9] and 0.0373 in assay [10]. In assay [8], the z-score was -4.12 (inactive).
In the case of `COC(=O)[C@@]1(Cc2ccc(OC)cc2)[C@H]2c3cc(C(=O)N(C)C)n(CCc4c[nH]c5ccc(O)cc45)c3C[C@H]2CN1C(=O)c1ccccc1`, the composite z-score in [1] was 1.27; in assay [2], -0.0234; in [3] it was 0.147; in assay [4] it was 1.04; in [5], 1.69; in assay [6], 1.91. Besides, the values for the composite z-score in [7], in assay [9] and in assay [10] were 1.25, 1.7 and 0.177, respectively. Also, in [8], the z-score was 1.5 (inactive).
Take `CC(C)CCC[C@@H](C)[C@H]1CC[C@@]2(C)C3=C(CC[C@]12C)[C@@]1(C)CC[C@H](OC(=O)c2ccc(Br)cc2)C(C)(C)C1CC3` (stereo not given in full): the composite z-score in assay [1] was -0.571; in assay [2] it was 0.193; in [3] it was -0.128; in assay [4], 0.541; in assay [5] it was 0.5; in assay [6], 0.0933. In addition, the composite z-score in assay [7] was 0.439; in [9], 0.0941; in assay [10], -0.126. Further, the z-score in assay [8] is -0.879 (inactive).
Turning to `COc1ccc([Si](C)(C)[C@H]2[C@H](CCn3cc([C@H](O)c4ccccc4)nn3)O[C@@]3(C(=O)N(Cc4ccc(N5CCC5=O)cc4)c4ccccc43)[C@@H]2C)cc1`, the composite z-score in [1] was -0.179; in assay [2], 1.16; in [3], -0.116; in assay [4] it was 0.368; in [5], 0.176; in assay [6], 0.635. In addition, the composite z-score in [7] is 0.636; in [9] it was 0.247; in assay [10], -0.0237. Moreover, the z-score in assay [8] is -2.36 (inactive).
On to `C=CCOC(=O)[C@@H]1[C@H]2C(=O)O[C@H](c3ccccc3)[C@H](c3ccccc3)N2[C@H](c2ccc(OCCOC(=O)[C@H]3C[C@H]4C(=O)N[C@@H](CCCCN(C)C)C(=O)N4[C@H]3c3cccc(OCCO)c3)cc2)[C@@]12C(=O)Nc1ccc(I)cc12`, for which the composite z-score was 0.0594 in assay [1]; 1.24 in assay [2]; -0.0308 in assay [3]; 0.526 in assay [4]; 0.59 in assay [5]; 1.55 in [6]. In addition, the composite z-score in [7] was 1.32; in assay [9], 0.312; in assay [10], 0.064. The z-score in [8] was 0.842 (inactive).
Consider `COCC(=C=CC[C@H](O)c1ccc(OCCO)cc1)C[C@H](O)COCc1ccccc1`, for which the composite z-score is -0.41 in assay [1]; 0.0477 in assay [2]; -0.0762 in assay [3]; 0.477 in assay [4]; 0.189 in assay [5]; 0.586 in [6]. Also, the composite z-score in [7] worked out at 1.03; in assay [9], 0.163; in [10], 0.0505. Besides, the z-score in assay [8] was 0.723 (inactive).
